From PubChem BioAssay
An excerpt weighted towards active compounds, which were near 11% of everything screened.
ALDH1A1 block: ALDH1A1 (human) enzyme inhibition | 220,000 compounds, 7.3% hits | Potency, µM (top dose mostly 75.3 µM), for the others: top-dose activity, negative = inhibition, most hits filed as inhibitors | AID 1030 | Purified ALDH1A1, NADH fluorescence, propionaldehyde substrate;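 also: potency is read from the fitted curve at half-maximal effect; plate controls were no enzyme wells and a reference inhibitor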
PNC inhibitor: inhibitors of perinucleolar compartment assembly. PC3M PTB-GFP, PNC prevalence imaging, 16 h; active compounds read low. activity change (PNC), negative = inhibition, % at 10 µM. 140,000 compounds, 3.1% hits. AID 2417;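 active = readout at or below -70, meaning at least 70% loss of cells showing the perinucleolar compartment, a nuclear body marking cancer cells; inconclusive = readout between -30 and a set limit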;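 also: plate controls were DMSO wells for no effect and camptothecin positive control wells for full effect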
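Compounds are pinned in duplicate onto adhered PC3M cells stably expressing GFP-tagged PTB and incubated 16 h at 37 C. Cells are then fixed, nuclei stained with Hoechst, and PNC-positive cells counted.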
HPGD inh: inhibitors of human 15-hydroxyprostaglandin dehydrogenase (HPGD); P15428; purified HPGD, NADH fluorescence kinetic, PGE2 substrate; Potency, µM, for the others: at the highest dose activity change, negative = inhibition, actives largely listed as inhibitors; 150,000 compounds, 4.3% hits; also: potency is read from the fitted curve at half-maximal effect
Target sequence (P15428 whole entry, looked up): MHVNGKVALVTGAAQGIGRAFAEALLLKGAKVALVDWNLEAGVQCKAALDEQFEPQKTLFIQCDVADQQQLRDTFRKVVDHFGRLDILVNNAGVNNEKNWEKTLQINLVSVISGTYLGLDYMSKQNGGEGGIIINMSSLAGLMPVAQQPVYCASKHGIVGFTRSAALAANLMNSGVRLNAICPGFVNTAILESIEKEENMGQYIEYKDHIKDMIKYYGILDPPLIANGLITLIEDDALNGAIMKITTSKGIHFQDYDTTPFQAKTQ
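NADH formation kinetics: reaction with 30 uM PGE2 and 1 mM NAD+ (final), 20 nM enzyme, Tris-HCl pH 8 with Tween 20, after 15 min compound preincubation at room temperature. Fluorescence change, last versus first of five reads.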
Starred values were filed as active, the others as inactive; u = inconclusive; x = no result given; [ ] = another dose, or the depositor's remark. Unless noted, calls follow the shape of the dose curve; as a rule, active = well fitted inhibition curve with a large enough effect (not every such curve was filed as active); inconclusive = small, poorly fitted or top-dose-only effect, or another doubt; inactive = no such curve, though single readings can be large or run the other way. Unless noted, % is scaled to controls: 0 for no effect and ±100 for the full control effect.

SMILES | ALDH1A1 block | PNC inhibitor | HPGD inh
O=C(NCC1CCCO1)C(Cc1ccccc1)N1C(=O)C2C3C=CC(C4CC34)C2C1=O (stereo not given) | 0% | x | x
C/C(=N\NC(=S)Nc1ccccc1C)c1ccc(O)cc1 | 20µM* | x | x
O=c1c(-c2ccc(O)cc2)coc2cc(OC3OC(CO)C(O)C(O)C3O)cc(O)c12 (stereo not given) | 9% | -22 | u
COc1ccccc1N1CCN(C(=O)c2cc(-c3ccco3)on2)CC1 | u | u | 2%
O=C1c2ccccc2-c2ccc(C(=O)N3CCOCC3)cc21 | -4% | u | 11µM*
COc1cc(/C=C2/SC(=O)N(Cc3ccccc3)C2=O)ccc1OCc1ccncc1 | 176% | 5 | u
CC(=O)Oc1cc(OC(C)=O)c2c(c1)OC(c1ccc(OC(C)=O)c(OC(C)=O)c1)C(OC(C)=O)C2 (stereo not given) | 4% | x | 3%
CC(=O)c1sc(N/N=C\c2cccc(Br)c2)nc1C | 25µM* | -85* | 28µM*
Cn1c(-c2ccc(-c3ccccc3)cc2)c[nH]c1=S | 2% | 16 | x
CC(=O)c1ccc(Oc2cc(-c3ccccc3)nc(-c3ccccc3)n2)cc1 | 0% | 39 | -11%
CC(C)(C)c1ccc(O)c(/C=N\O)c1 | 1% | 19 | -14%
C=CCN1C(=O)C(CC(=O)O)SC1=Nc1ccc(C(=O)O)cc1 (stereo not given) | 6% | x | x
CCCNC(=O)C(Cc1ccccc1)NS(=O)(=O)c1ccc2c(c1)CCC(=O)N2 (stereo not given) | -13% | 5 | 5%
Cc1[nH]c(=O)[nH]c(=O)c1/C=N/NC(=O)[C@H](CC(C)C)NC(=O)OC(C)(C)C | 6% | 24 | -10%
CCN1C(=O)c2cccc3c(NC(=O)c4ccccc4)ccc1c23 | u | u | -10%
CC(=O)C1=C(O)C(=O)N(CCC(=O)O)C1c1cccc(F)c1 (stereo not given) | -9% | u | 25µM*
C[C@H]1Cc2c(-c3ccccc3)nc3c(c2CO1)CN(C(=O)C1CCCCC1)CC3 | -1%[13.5 µM] | x | -4%
Cc1ccnc(NC(=O)CCC(=O)N(CC(=O)NC2CCCCC2)Cc2ccccc2)c1 | 6% | x | x
O=C(O)[C@H]1CC=CC[C@@H]1C(=O)Nc1cccc(O)c1 | 0%[13.5 µM] | x | -8%
CC(C)c1nc(=S)c2ccccc2[nH]1 | 14µM* | -17 | u
O=c1c2ccccc2nc(-c2ccc(F)cc2)n1NCc1ccccc1O | 3% | x | x
COc1ccccc1CCn1c(=O)c(-c2ccccc2)nc2cncnc21 | -9% | x | -3%
Fc1cccc(Cc2noc(CN3CCN(C4CCc5ccccc5C4)CC3)n2)c1 (stereo not given) | 0% | x | x
CC(=O)Nc1nonc1NC(=O)CSc1ccccn1 | -2% | u | x
COC(=O)c1ccc(C(NC(=O)OCc2ccccc2)/C(=C/[C@@H](C)C(=O)NCc2ccc(S(C)(=O)=O)cc2)c2cccnc2)cc1 (stereo not given in full) | u | x | -8%
SMILES | ALDH1A1 block | PNC inhibitor | HPGD inh
CC1=NN(C(N)=S)C(=O)C1N=Nc1ccc(C)cc1C (stereo not given) | 10µM* | -14 | -10%
CC1CC(C)CN(C(=O)COC(=O)c2cc3ccccc3cc2O)C1 (stereo not given) | -6% | 41 | -23%
C[C@](N)(COP(=O)(O)O)C(=O)O | 5% | x | -8%
COc1ccc(CN(C)CC(=O)Nc2ccccc2-c2ccccc2)c(OC)c1 | 2.8µM* | x | x
CC(=O)c1cccc(NC(=O)Nc2ccc(C(=O)N3CCOCC3)cc2)c1 | u | -2 | 13µM*
O=[N+]([O-])c1ccc(N/N=C/c2ccc(O)c(O)c2O)c(S(=O)(=O)N2CCOCC2)c1 | 3.5µM* | x | x
COc1ccc(Cn2nnnc2C(C(C)C)N2CCN(c3ccccc3OC)CC2)cc1 (stereo not given) | 18µM* | 35 | -8%
COC(=O)CCSc1cc(NCCOC(C)=O)c([N+](=O)[O-])c2nonc12 | 14% | 2 | -23%
O=C1c2ccccc2-c2onc3ccc(N4CCCC4)c1c23 | 22µM* | x | x
COc1ccc(CCNC(=O)Cc2cc(OC)c(OC)cc2Br)cc1OC | 5% | x | x
N#CCCn1cc(C(=O)Nc2ccc([N+](=O)[O-])cc2)c(-c2cc3ccccc3o2)n1 | 2% | x | x
COc1ccc(/C=N/NC(=O)CO/N=C(\C)c2cccs2)cc1 | 22µM* | -10 | -20%
COc1ccc(S(=O)(=O)NCCCCNS(=O)(=O)c2ccc(OC)cc2)cc1 | 1.3µM* | 9 | -10%
COc1ccc(OC)c(NC(=O)NNC(=O)CCCOc2ccc(Cl)cc2C)c1 | -3% | x | x
Cc1cc(C(=O)OCC(=O)c2cccc([N+](=O)[O-])c2)c2cccc(C)c2n1 | 22µM* | 101 | -21%
Cc1cc(C)c(S(C)(=O)=O)c(N(C)N)n1 | 6% | x | x
Cc1ccc(S(=O)(=O)Cc2ccc(C(=O)N3CCCC3)o2)cc1 | -13% | -87* | 2%
CC(C)CC(=O)O/N=C1\C(=O)N(c2ccccc2)c2ccccc21 | u | 31 | -11%
CCCOc1ccc(/C=C/C(=O)Nc2ccc([N+](=O)[O-])cc2)cc1 | 5% | u | x
